Assay results published in PubChem BioAssay (EPA / NIEHS).
Values joined by “and” are separate entries in the source; they are usually repeats but may differ in a detail not shown here. Equal entries are not always repeated. Some compounds were tested as several samples or in several runs, with calls that do not always agree. Active and inactive are the calls of the source. Rule for the calls: active = hit-call score of the fitted dose curve at least 0.9, where 1 is the maximum; inactive = score below 0.9.

What was measured:
[1] = read-out: Interleukin-6 (IL6), IL6 (gene 3569); assay: BSK_CASM3C_IL6: BioMAP Diversity Plus: CASM3C Assay for Interleukin-6 (IL6) Biomarker Activity for (AID 2283040); details: primary human coronary artery smooth muscle cells; actives raise or lower the signal
[2] = read-out: Tissue plasminogen activator (tPA), PLAT (gene 5327); assay: BSK_BE3C_tPA: BioMAP Diversity Plus: BE3C Assay for Tissue plasminogen activator (tPA) Biomarker Activity (AID 2283041); details: primary human bronchial epithelial cells; actives raise or lower the signal;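 for outcome: tPA level quantified by ELISA one day after compound addition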
Procedure, shortened: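 Primary human lung bronchial epithelial cultures receive test chemical; after 24 h, tPA is quantified by ELISA, and gain or loss of signal is fitted bidirectionally relative to DMSO baseline.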

[3] = read-out: Interleukin-8 (IL8), CXCL8 (gene 3576); assay: BSK_CASM3C_IL8: BioMAP Diversity Plus: CASM3C Assay for Interleukin-8 (IL8) Biomarker Activity (AID 2283042); details: primary human coronary artery smooth muscle cells; actives raise or lower the signal;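 note: IL-8 protein level quantified by ELISA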
[4] = read-out: Human Leukocyte Antigen - DR isotype (HLADR), HLA-DRA (gene 3122); assay: BSK_CASM3C_HLADR: BioMAP Diversity Plus: CASM3C Assay for Human Leukocyte Antigen - DR isotype (HLADR) Biomarker Activity (AID 2283043); details: primary human coronary artery smooth muscle cells; actives raise or lower the signal;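 note: cell-surface HLA-DR protein level quantified by ELISA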
[5] = read-out: Macrophage colony-stimulating factor (MCSF), CSF1 (gene 1435); assay: BSK_CASM3C_MCSF: BioMAP Diversity Plus: CASM3C Assay for Macrophage colony-stimulating factor (MCSF) Biomarker Activity (AID 2283044); details: primary human coronary artery smooth muscle cells; actives raise or lower the signal;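 note: M-CSF protein amount quantified by ELISA after 24 h exposure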
[6] = read-out: Low-density lipoprotein receptor (LDLR), LDLR (gene 3949); assay: BSK_CASM3C_LDLR: BioMAP Diversity Plus: CASM3C Assay for Low-density lipoprotein receptor (LDLR) Biomarker Activity (AID 2283045); details: primary human coronary artery smooth muscle cells; actives raise or lower the signal;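 note: LDLR protein level on the cell surface quantified by ELISA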
[7] = read-out: Monocyte Chemoattractant Protein-1 (MCP1), CCL2 (gene 6347); assay: BSK_CASM3C_MCP1: BioMAP Diversity Plus: CASM3C Assay for Monocyte Chemoattractant Protein-1 (MCP1) Biomarker Activity (AID 2283046); details: primary human coronary artery smooth muscle cells; actives raise or lower the signal;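 note: MCP-1 level quantified by ELISA 24 h after dosing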
[8] = BSK_CASM3C_Proliferation: Cell Proliferation Assessment in the BioMAP Diversity Plus: CASM3C Assay (AID 2283047); details: primary human coronary artery smooth muscle cells;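 note: sulforhodamine B total protein stain as relative cell number at 560 nm; sub-confluent cells exposed 48 h before staining; fitted both ways against DMSO so gain or loss of cell number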
[9] = read-out: Monokine induced gamma interferon (MIG), CXCL9 (gene 4283); assay: BSK_CASM3C_MIG: BioMAP Diversity Plus: CASM3C Assay for Monokine induced gamma interferon (MIG) Biomarker Activity (AID 2283048); details: primary human coronary artery smooth muscle cells; actives raise or lower the signal;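 note: MIG protein level measured by ELISA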
[10] = read-out: serum amyloid A (SAA), SAA1 (gene 6288); assay: BSK_CASM3C_SAA: BioMAP Diversity Plus: CASM3C Assay for serum amyloid A (SAA) Biomarker Activity (AID 2283049); details: primary human coronary artery smooth muscle cells; actives raise or lower the signal;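 note: SAA protein level quantified by ELISA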

SMILES | outcome [1] | AC50 [2] | outcome [3] | outcome [4] | outcome [5] | outcome [6] | outcome [7] | AC50 [8] | outcome [9] | outcome [10] | outcome [2] | outcome [8] | AC50 [5] | AC50 [1] | AC50 [7] | AC50 [4] | AC50 [6] | AC50 [10] | AC50 [3] | AC50 [9]
CC1COC(Cn2cncn2)(c2ccc(Oc3ccc(Cl)cc3)cc2Cl)O1 (stereo not given) | inactive | 27.4 µM (active) | inactive | inactive | inactive | inactive | inactive | 27.8 µM (active) | inactive | inactive |  |  |  |  |  |  |  |  |  | 
CCOc1cc(Oc2ccc(C(F)(F)F)cc2Cl)ccc1[N+](=O)[O-] | inactive |  | inactive | inactive | inactive | inactive | inactive | 20 µM (active) | inactive | inactive | inactive |  |  |  |  |  |  |  |  | 
COC(=O)c1ccccc1C(=O)OC | inactive |  | inactive | inactive | inactive | inactive | inactive |  | inactive | inactive | inactive | inactive |  |  |  |  |  |  |  | 
Oc1ccccc1-c1ccccc1 | inactive |  | inactive | inactive | inactive | inactive | inactive |  | inactive | inactive | inactive | inactive |  |  |  |  |  |  |  | 
CCCCOC(=O)c1ccccc1C(=O)OCCCC | inactive |  | inactive | inactive | inactive | inactive | inactive | 34.9 µM (active) | inactive | inactive | inactive | inactive | 767 nM (active) |  |  |  |  |  |  | 
CNC(=S)S | inactive |  | inactive | inactive | inactive | inactive | inactive |  | inactive | inactive | inactive | inactive |  |  |  |  |  |  |  | 
CO/C=C(/C(=O)OC)c1ccccc1Oc1cc(Oc2ccccc2C#N)ncn1 | inactive | 28.2 µM (active) | inactive | inactive | inactive | inactive | inactive | 13.5 µM (active) and 27.1 µM (active) and 13.9 µM (active) | inactive | inactive | inactive | inactive |  | 15.8 µM (active) and 21.1 µM (active) | 30.7 µM (active) and 37.9 µM (active) and 37.6 µM (active) |  |  |  |  | 
CC(C)C1(C)N=C(c2nc3ccccc3cc2C(=O)O)NC1=O (stereo not given) | inactive |  | inactive | inactive | inactive | inactive | inactive |  | inactive | inactive | inactive | inactive |  |  |  |  |  |  |  | 
CCCC1COC(Cn2cncn2)(c2ccc(Cl)cc2Cl)O1 (stereo not given) | inactive |  | inactive | inactive | inactive | inactive | inactive |  | inactive | inactive | inactive | inactive |  |  |  |  |  |  |  | 
C=CCC1=C(C)C(OC(=O)C2C(C=C(C)C)C2(C)C)CC1=O (stereo not given) | inactive |  | inactive | inactive | inactive | inactive | inactive | 34.4 µM (active) [middle of 4 runs] | inactive | inactive | inactive |  |  |  |  | 31.7 µM (active) and 32 µM (active) and 27.9 µM (active) | 16.8 µM (active) and 21 µM (active) | 4.17 µM (active) |  | 
COc1nc(NC(C)C)nc(NC(C)C)n1 | inactive |  | inactive | inactive | inactive | inactive | inactive |  | inactive | inactive | inactive | inactive |  |  |  |  |  |  |  | 
CCCCNC(=O)OCC#CI |  | 30 µM (active) |  |  |  | inactive |  | 6.91 µM (active) and 7.15 µM (active) |  |  | inactive |  | 26.4 µM (active) and 15.8 µM (active) | 32.3 µM (active) and 36.3 µM (active) | 20.8 µM (active) and 24.5 µM (active) | 30.8 µM (active) and 24.6 µM (active) |  | 14.8 µM (active) and 14.3 µM (active) | 36.6 µM (active) | 29.5 µM (active) and 28.7 µM (active)
CC(C)Oc1cc(-n2nc(C(C)(C)C)oc2=O)c(Cl)cc1Cl | inactive |  | inactive | inactive | inactive | inactive | inactive | 29 µM (active) | inactive | inactive | inactive |  |  |  |  |  |  |  |  | 
CC(Oc1ccc(Cl)cc1Cl)C(=O)O (stereo not given) | inactive |  | inactive | inactive | inactive | inactive | inactive |  | inactive | inactive | inactive | inactive |  |  |  |  |  |  |  | 
COc1nc(C)nc(NC(=O)NS(=O)(=O)c2ccccc2CCC(F)(F)F)n1 | inactive |  | inactive | inactive | inactive | inactive | inactive |  | inactive | inactive | inactive | inactive |  |  |  |  |  |  |  | 
N#Cc1cc(Br)c(O)c(Br)c1 | inactive |  | inactive | inactive | inactive | inactive | inactive |  | inactive | inactive | inactive | inactive |  |  |  |  |  |  |  | 
CCCN(CCC)c1c([N+](=O)[O-])cc(S(N)(=O)=O)cc1[N+](=O)[O-] |  | 30.3 µM (active) [middle of 4 runs] |  |  |  | inactive |  | 35.1 µM (active) [middle of 4 runs] |  |  |  |  | 36.1 µM (active) [middle of 4 runs] | 35.2 µM (active) [middle of 4 runs] | 37.1 µM (active) [middle of 4 runs] | 34.4 µM (active) [middle of 4 runs] | 39.7 µM (active) | 37.1 µM (active) [middle of 4 runs] | 33.5 µM (active) [middle of 4 runs] | 34.7 µM (active) [middle of 4 runs]
C#CCOS(=O)OC1CCCCC1Oc1ccc(C(C)(C)C)cc1 (stereo not given) | inactive | 13.2 µM (active) | inactive |  |  | inactive |  | 16.5 µM (active) | inactive |  |  |  | 27000 nM (active) |  | 29.8 µM (active) | 9.71 µM (active) |  | 5.32 µM (active) |  | 

SMILES | outcome [1] | AC50 [2] | outcome [3] | outcome [4] | outcome [5] | outcome [6] | outcome [7] | AC50 [8] | outcome [9] | outcome [10] | outcome [2] | outcome [8] | AC50 [5] | AC50 [1] | AC50 [7] | AC50 [4] | AC50 [6] | AC50 [10] | AC50 [3] | AC50 [9]
O=C(O)COc1nc(Cl)c(Cl)cc1Cl | inactive |  | inactive | inactive | inactive | inactive | inactive |  | inactive | inactive | inactive | inactive |  |  |  |  |  |  |  | 
O=C(O)c1nc(Cl)ccc1Cl | inactive |  | inactive | inactive | inactive | inactive | inactive |  | inactive | inactive | inactive | inactive |  |  | 0.147 µM (active) |  |  |  |  | 
COc1cnc(OC)n2nc(NS(=O)(=O)c3c(OCC(F)F)cccc3C(F)(F)F)nc12 | inactive |  | inactive | inactive | inactive | inactive | inactive |  | inactive | inactive | inactive | inactive |  |  |  |  | 16.8 µM (active) |  |  | 
COc1nc(C)nc(NC(=O)NS(=O)(=O)c2ccccc2Cl)n1 | inactive |  | inactive | inactive | inactive | inactive | inactive |  | inactive | inactive | inactive | inactive |  |  | 0.507 µM (active) |  |  |  |  | 
CCON=C(CC)C1=C(O)CC(c2c(C)cc(C)cc2C)CC1=O (stereo not given) | inactive |  | inactive | inactive | inactive | inactive | inactive |  | inactive | inactive | inactive | inactive |  |  |  |  |  |  |  | 
CCc1nn(C)c(C(=O)NCc2ccc(C(C)(C)C)cc2)c1Cl | inactive | 20 µM (active) | inactive | inactive | inactive | inactive | inactive | 14.4 µM (active) | inactive | inactive |  |  |  |  |  |  |  |  |  | 
CNC(=O)ON=CC(C)(C)SC | inactive |  | inactive | inactive | inactive | inactive | inactive |  | inactive |  | inactive | inactive |  |  |  |  |  | 1.35 µM (active) |  | 
COC(=O)C(C)Oc1ccc(Oc2ccc(Cl)cc2Cl)cc1 (stereo not given) | inactive |  | inactive | inactive | inactive | inactive | inactive |  | inactive | inactive | inactive | inactive |  | 32.6 µM (active) |  |  |  |  |  | 
COP(N)(=O)SC (stereo not given) | inactive |  | inactive | inactive | inactive | inactive | inactive |  | inactive | inactive | inactive | inactive |  |  |  |  |  |  |  | 
CC(C)(C)c1ccc(CSc2cnn(C(C)(C)C)c(=O)c2Cl)cc1 | inactive |  | inactive | inactive | inactive |  | inactive | 6.17 µM (active) | inactive | inactive | inactive |  |  |  |  |  | 20 µM (active) |  |  | 
CCCCC(CC)COC(=O)c1ccccc1C(=O)OCC(CC)CCCC (stereo not given) |  |  | inactive | inactive | inactive | inactive | inactive |  | inactive | inactive | inactive | inactive |  | 7.31 µM (active) |  |  |  |  |  | 
CCNc1nc(Cl)nc(NC(C)C)n1 | inactive |  | inactive | inactive | inactive | inactive | inactive |  | inactive | inactive | inactive | inactive |  |  |  |  |  |  |  | 
CON(C)C(=O)Nc1ccc(Cl)c(Cl)c1 | inactive |  | inactive | inactive | inactive | inactive | inactive |  | inactive | inactive | inactive | inactive |  |  |  |  |  |  |  | 
Fc1ccc(Oc2ccnc3cc(Cl)cc(Cl)c23)cc1 |  | 31.9 µM (active) | inactive | inactive | inactive | inactive |  | 24.4 µM (active) | inactive | inactive |  |  |  | 11.4 µM (active) | 30.6 µM (active) |  |  |  |  | 
Cc1c(F)c(F)c(COC(=O)C2C(/C=C(\Cl)C(F)(F)F)C2(C)C)c(F)c1F (stereo not given) | inactive |  | inactive | inactive | inactive | inactive | inactive |  | inactive | inactive | inactive | inactive |  |  |  |  |  |  |  | 
COC(=O)C=C(C)OP(=O)(OC)OC | inactive |  | inactive | inactive | inactive | inactive | inactive |  | inactive | inactive | inactive | inactive |  |  |  |  |  |  |  | 
OC(c1ccc(Cl)cc1)(c1cncnc1)c1ccccc1Cl (stereo not given) | inactive |  | inactive | inactive | inactive | inactive | inactive | 27.6 µM (active) | inactive | inactive | inactive |  |  |  |  |  |  |  |  | 
